# From the supplement of paper PMC8253809
# “And” between values parts separate entries of the source, which are not always exact repeats. Identical values can stand only once.
# How the values were obtained:
# Test in all cases: growth inhibition (% activity, log2 RLU normalised to DMSO / staurosporine); higher = more growth inhibition
# Conditions in all cases: 33 µM
# DIPGX29 = tested on: DIPGX29 (H3.3 K27M diffuse intrinsic pontine glioma line)
# How it was run: (§1)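 Approved drugs were tested in triplicate at a single final concentration of about 33 μM for 7 days at 37 °C, 5% CO2, on pHGG cell lines and H9-derived neural stem cells. Readout was CellTiter-Glo luminescence, log2-transformed and scaled per plate to % activity between solvent and positive control wells. The median over replicates gives the growth-inhibition value.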
# DIPGX37 = tested on: DIPGX37 (H3.3 K27M diffuse intrinsic pontine glioma line)
# How it was run: as §1
# DIPGX7 = tested on: DIPGX7 (H3.3 K27M diffuse intrinsic pontine glioma line)
# How it was run: as §1
# DIPGX9 = tested on: DIPGX9 (diffuse intrinsic pontine glioma line)
# How it was run: as §1
# HGGX39 = tested on: HGGX39 (paediatric high-grade glioma line)
# How it was run: as §1
# HGGX6 = tested on: HGGX6 (H3.3 G34R paediatric high-grade glioma line)
# How it was run: as §1
# HNSC = tested on: HNSC
# How it was run: as §1
# SUDIPGIV = tested on: SUDIPGIV (diffuse intrinsic pontine glioma line)
# How it was run: as §1
# SUDIPGVI = tested on: SUDIPGVI (diffuse intrinsic pontine glioma line)
# How it was run: as §1
# SUDIPGXIII = tested on: SUDIPGXIII (diffuse intrinsic pontine glioma line)
# How it was run: as §1
structure (smiles),measurement,setting,value
NC(=O)c1ncn([C@@H]2O[C@H](CO)[C@@H](O)[C@H]2O)c1N,growth inhibition,DIPGX29,1.44%
same,growth inhibition,DIPGX37,1.81%
same,growth inhibition,DIPGX7,1.73%
same,growth inhibition,DIPGX9,2.02%
same,growth inhibition,HGGX39,2.08%
same,growth inhibition,HGGX6,0.815%
same,growth inhibition,HNSC,5.91%
same,growth inhibition,SUDIPGIV,0.00762%
same,growth inhibition,SUDIPGVI,2.75%
same,growth inhibition,SUDIPGXIII,-1.11%
CC[C@H](C)C(=O)O[C@H]1C[C@@H](C)C=C2C=C[C@H](C)[C@H](CC[C@@H]3C[C@@H](O)CC(=O)O3)[C@H]21,growth inhibition,DIPGX29,6.68%
same,growth inhibition,DIPGX37,-1.93%
same,growth inhibition,DIPGX7,8.58%
same,growth inhibition,DIPGX9,5.72%
same,growth inhibition,HGGX39,16.2%
same,growth inhibition,HGGX6,10.8%
same,growth inhibition,HNSC,51.5%
same,growth inhibition,SUDIPGIV,18.1%
same,growth inhibition,SUDIPGVI,-6.1%
same,growth inhibition,SUDIPGXIII,-0.657%
OC[C@H]1O[C@H](O[C@]2(CCl)O[C@H](CCl)[C@@H](O)[C@@H]2O)[C@H](O)[C@@H](O)[C@H]1Cl,growth inhibition,DIPGX29,-2.41%
same,growth inhibition,DIPGX37,-0.64%
same,growth inhibition,DIPGX7,-2.77%
same,growth inhibition,DIPGX9,-3.01%
same,growth inhibition,HGGX39,-2.1%
same,growth inhibition,HGGX6,-2.77%
same,growth inhibition,HNSC,-5.57%
same,growth inhibition,SUDIPGIV,-0.426%
same,growth inhibition,SUDIPGVI,-3.09%
same,growth inhibition,SUDIPGXIII,0.882%
CCN[C@H]1CN(CCCOC)S(=O)(=O)c2sc(S(N)(=O)=O)cc21,growth inhibition,DIPGX29,0.611%
same,growth inhibition,DIPGX37,0.875%
same,growth inhibition,DIPGX7,1.84%
same,growth inhibition,DIPGX9,0.558%
same,growth inhibition,HGGX39,2.35%
same,growth inhibition,HGGX6,2.83%
same,growth inhibition,HNSC,-0.529%
same,growth inhibition,SUDIPGIV,-0.244%
same,growth inhibition,SUDIPGVI,2.59%
same,growth inhibition,SUDIPGXIII,-0.696%
NNC(=O)c1ccncc1.Nc1ccc(C(=O)O)c(O)c1,growth inhibition,DIPGX29,0.532%
same,growth inhibition,DIPGX37,2.72%
same,growth inhibition,DIPGX7,1.7%
same,growth inhibition,DIPGX9,2.6%
same,growth inhibition,HGGX39,2.23%
same,growth inhibition,HGGX6,1.63%
same,growth inhibition,HNSC,-0.818%
same,growth inhibition,SUDIPGIV,0.972%
same,growth inhibition,SUDIPGVI,3.47%
same,growth inhibition,SUDIPGXIII,-1.36%
C=C1/C(=C\C=C2/CCC[C@]3(C)[C@@H]([C@H](C)CCCC(C)C)CC[C@@H]23)C[C@@H](O)C[C@@H]1O,growth inhibition,DIPGX29,-0.46%
same,growth inhibition,DIPGX37,2.45%
same,growth inhibition,DIPGX7,4.43%
same,growth inhibition,DIPGX9,1.86%
same,growth inhibition,HGGX39,3.21%
same,growth inhibition,HGGX6,3.92%
same,growth inhibition,HNSC,1.06%
same,growth inhibition,SUDIPGIV,0.347%
same,growth inhibition,SUDIPGVI,1.52%
same,growth inhibition,SUDIPGXIII,0.72%
COc1cc(Nc2c(C#N)cnc3cc(OCCCN4CCN(C)CC4)c(OC)cc23)c(Cl)cc1Cl,growth inhibition,DIPGX29,8.64%
same,growth inhibition,DIPGX37,2.05%
same,growth inhibition,DIPGX7,4.98%
same,growth inhibition,DIPGX9,6.92%
same,growth inhibition,HGGX39,9.47%
same,growth inhibition,HGGX6,10.9%
same,growth inhibition,HNSC,41.9%
same,growth inhibition,SUDIPGIV,-1.39%
same,growth inhibition,SUDIPGVI,8.4%
same,growth inhibition,SUDIPGXIII,1.71%
CC1(C)Cc2c(-c3ccccc3)c(-c3ccc(Cl)cc3)c(CC(=O)O)n2C1,growth inhibition,DIPGX29,1.89%
same,growth inhibition,DIPGX37,3.9%
same,growth inhibition,DIPGX7,3.38%
same,growth inhibition,DIPGX9,1.48%
same,growth inhibition,HGGX39,2.51%
same,growth inhibition,HGGX6,-0.994%
same,growth inhibition,HNSC,8.73%
same,growth inhibition,SUDIPGIV,1.41%
same,growth inhibition,SUDIPGVI,1.99%
same,growth inhibition,SUDIPGXIII,1.12%
O=C(O)c1cc(/N=N/c2ccc(O)c(C(=O)O)c2)ccc1O,growth inhibition,DIPGX29,-0.786%
same,growth inhibition,DIPGX37,0.929%
same,growth inhibition,DIPGX7,0.432%
same,growth inhibition,DIPGX9,0.755%
same,growth inhibition,HGGX39,1.33%
same,growth inhibition,HGGX6,0.125%
same,growth inhibition,HNSC,11.3%
same,growth inhibition,SUDIPGIV,-0.724%
same,growth inhibition,SUDIPGVI,-2.65%
same,growth inhibition,SUDIPGXIII,0.343%
Cc1cc(C#N)cc(C)c1Oc1nc(Nc2ccc(C#N)cc2)nc(N)c1Br,growth inhibition,DIPGX29,3.55%
same,growth inhibition,DIPGX37,-3.38%
same,growth inhibition,DIPGX7,9.93%
same,growth inhibition,DIPGX9,-0.625%
same,growth inhibition,HGGX39,6.72%
same,growth inhibition,HGGX6,6.05%
same,growth inhibition,HNSC,35.3%
same,growth inhibition,SUDIPGIV,1.55%
same,growth inhibition,SUDIPGVI,15.5%
same,growth inhibition,SUDIPGXIII,27.6%
COc1cc(C(=O)NS(=O)(=O)c2ccccc2C)ccc1Cc1cn(C)c2ccc(NC(=O)OC3CCCC3)cc12,growth inhibition,DIPGX29,-0.736%
same,growth inhibition,DIPGX37,1.77%
same,growth inhibition,DIPGX7,0.79%
same,growth inhibition,DIPGX9,-1.19%
same,growth inhibition,HGGX39,1.49%
same,growth inhibition,HGGX6,-2.28%
same,growth inhibition,HNSC,-0.546%
same,growth inhibition,SUDIPGIV,-0.0974%
same,growth inhibition,SUDIPGVI,1.76%
same,growth inhibition,SUDIPGXIII,0.405%
CCN1CCCC1CNC(=O)c1cc(S(=O)(=O)CC)c(N)cc1OC (stereo not given),growth inhibition,DIPGX29,2.92%
same,growth inhibition,DIPGX37,-2.18%
same,growth inhibition,DIPGX7,2.4%
same,growth inhibition,DIPGX9,-0.361%
same,growth inhibition,HGGX39,1.17%
same,growth inhibition,HGGX6,-1.1%
same,growth inhibition,HNSC,0.824%
same,growth inhibition,SUDIPGIV,2.02%
same,growth inhibition,SUDIPGVI,-8.92%
same,growth inhibition,SUDIPGXIII,-0.464%
CCCCCCCCOc1ccccc1C(=O)Nc1ccc(C(=O)OCC[N+](C)(CC)CC)cc1,growth inhibition,DIPGX29,1.1%
same,growth inhibition,DIPGX37,-1.75%
same,growth inhibition,DIPGX7,3.53%
same,growth inhibition,DIPGX9,2.15%
same,growth inhibition,HGGX39,53.7%
same,growth inhibition,HGGX6,10.8%
same,growth inhibition,HNSC,1.89%
same,growth inhibition,SUDIPGIV,4.07%
same,growth inhibition,SUDIPGVI,-1.27%
same,growth inhibition,SUDIPGXIII,2.78%
CC1(C)S[C@@H]2[C@H](NC(=O)C(C(=O)O)c3ccccc3)C(=O)N2[C@H]1C(=O)O (stereo not given in full),growth inhibition,DIPGX29,0.227%
same,growth inhibition,DIPGX37,2.06%
same,growth inhibition,DIPGX7,0.432%
same,growth inhibition,DIPGX9,0.809%
same,growth inhibition,HGGX39,2.53%
same,growth inhibition,HGGX6,1.87%
same,growth inhibition,HNSC,0.956%
same,growth inhibition,SUDIPGIV,-0.316%
same,growth inhibition,SUDIPGVI,3.27%
same,growth inhibition,SUDIPGXIII,0.516%
CC[C@H]1OC(=O)[C@H](C)[C@@H](O[C@H]2C[C@@](C)(OC)[C@@H](O)[C@H](C)O2)[C@H](C)[C@@H](O[C@@H]2O[C@H](C)C[C@H](N(C)C)[C@H]2O)[C@](C)(O)C[C@@H](C)CN(C)[C@H](C)[C@@H](O)[C@]1(C)O,growth inhibition,DIPGX29,2.6% and 0.58%
same,growth inhibition,DIPGX37,0.972% and 0.639%
same,growth inhibition,DIPGX7,2.78% and -0.0129%
same,growth inhibition,DIPGX9,0.764% and 1.25%
same,growth inhibition,HGGX39,1.94% and 0.554%
same,growth inhibition,HGGX6,0.417% and 2.15%
same,growth inhibition,HNSC,-0.827% and -1.61%
same,growth inhibition,SUDIPGIV,-0.232% and -0.687%
same,growth inhibition,SUDIPGVI,-6.26% and 1.06%
same,growth inhibition,SUDIPGXIII,1.93% and -0.434%
CC(C)C[C@H](NC(=O)[C@H](O)[C@H](N)Cc1ccccc1)C(=O)O,growth inhibition,DIPGX29,1.26%
same,growth inhibition,DIPGX37,0.0198%
same,growth inhibition,DIPGX7,0.163%
same,growth inhibition,DIPGX9,-1%
same,growth inhibition,HGGX39,-2.32%
same,growth inhibition,HGGX6,1.9%
same,growth inhibition,HNSC,0.429%
same,growth inhibition,SUDIPGIV,-2.58%
same,growth inhibition,SUDIPGVI,0.754%
same,growth inhibition,SUDIPGXIII,0.189%
Cc1oncc1C(=O)Nc1ccc(C(F)(F)F)cc1,growth inhibition,DIPGX29,12%
same,growth inhibition,DIPGX37,9.13%
same,growth inhibition,DIPGX7,10.1%
same,growth inhibition,DIPGX9,22.6%
same,growth inhibition,HGGX39,24.2%
same,growth inhibition,HGGX6,9.78%
same,growth inhibition,HNSC,55.7%
same,growth inhibition,SUDIPGIV,28.2%
same,growth inhibition,SUDIPGVI,1.33%
same,growth inhibition,SUDIPGXIII,2.78%
CC[C@H]1OC(=O)[C@H](C)[C@@H](O[C@H]2C[C@@](C)(OC)[C@@H](O)[C@H](C)O2)[C@H](C)[C@@H](O[C@@H]2O[C@H](C)C[C@H](N(C)C)[C@H]2O)[C@](C)(OC)C[C@@H](C)C(=O)[C@H](C)[C@@H](O)[C@]1(C)O,growth inhibition,DIPGX29,-1.86%
same,growth inhibition,DIPGX37,0.02%
same,growth inhibition,DIPGX7,-2.66%
same,growth inhibition,DIPGX9,-0.349%
same,growth inhibition,HGGX39,1.64%
same,growth inhibition,HGGX6,0.562%
same,growth inhibition,HNSC,-3.32%
same,growth inhibition,SUDIPGIV,-2.12%
same,growth inhibition,SUDIPGVI,-0.602%
same,growth inhibition,SUDIPGXIII,-13%
O=C(NCCN1CCOCC1)c1ccc(Cl)cc1,growth inhibition,DIPGX29,0.0777%
same,growth inhibition,DIPGX37,-0.588%
same,growth inhibition,DIPGX7,-0.129%
same,growth inhibition,DIPGX9,-0.472%
same,growth inhibition,HGGX39,-0.0669%
same,growth inhibition,HGGX6,-0.698%
same,growth inhibition,HNSC,-1.63%
same,growth inhibition,SUDIPGIV,-0.786%
same,growth inhibition,SUDIPGVI,-1.17%
same,growth inhibition,SUDIPGXIII,0.934%
Cc1cnc(C(=O)O)c[n+]1[O-],growth inhibition,DIPGX29,1.49%
same,growth inhibition,DIPGX37,2.38%
same,growth inhibition,DIPGX7,1.7%
same,growth inhibition,DIPGX9,5.6%
same,growth inhibition,HGGX39,1.15%
same,growth inhibition,HGGX6,2.68%
same,growth inhibition,HNSC,3.09%
same,growth inhibition,SUDIPGIV,1.14%
same,growth inhibition,SUDIPGVI,1.26%
same,growth inhibition,SUDIPGXIII,0.57%
COc1c2occc2cc2ccc(=O)oc12,growth inhibition,DIPGX29,-0.546%
same,growth inhibition,DIPGX37,-5.42%
same,growth inhibition,DIPGX7,-1.53%
same,growth inhibition,DIPGX9,-1.09%
same,growth inhibition,HGGX39,-2.13%
same,growth inhibition,HGGX6,-2.24%
same,growth inhibition,HNSC,0.777%
same,growth inhibition,SUDIPGIV,-2.41%
same,growth inhibition,SUDIPGVI,-9.54%
same,growth inhibition,SUDIPGXIII,-0.581%
